From PubChem
Only some compounds are listed: those with a hit (about 5.6% of all), similar ones and a draw of the others.
M18AAP inhibitor = PfM18AAP enzyme inhibition; 290,000 compounds, 1.2% hits; inhibition, % at 7.35 µM; recombinant PfM18AAP, H-Glu-NHMec fluorogenic cleavage;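 active = inhibition above the campaign mean inhibition over all tested compounds plus 3 SD, cut at about 28% in these data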;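 note: 0% = plate median of test compound wells and 100% = 2 mM ZnCl2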
ALR inh = blocks human ALR sulfhydryl oxidase activity. inhibition, % (test concentration not listed). purified ALR, DTT oxidation, H2O2 HRP-luminol luminescence. AID 485317. 290,000 compounds, 3.8% hits;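 active = mean replicate inhibition above about 79%, with every replicate also reaching it, limit read from the data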
Target sequence (P55789 whole entry, looked up): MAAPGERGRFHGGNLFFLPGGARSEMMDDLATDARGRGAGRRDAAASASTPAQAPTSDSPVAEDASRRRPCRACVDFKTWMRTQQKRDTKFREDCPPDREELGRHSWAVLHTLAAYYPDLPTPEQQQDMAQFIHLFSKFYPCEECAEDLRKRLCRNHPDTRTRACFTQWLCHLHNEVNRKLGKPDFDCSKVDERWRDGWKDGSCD
H9c2 protect = myocardial damage modulation in H9c2 cells; H9c2 cardiomyocytes, H2O2 injury protection, ATPLite, 2 h; 360,000 compounds, 0.63% hits; protection from H2O2 cell death, % at 20 µM;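 active = compounds giving at least 50% protection of heart cells from peroxide-induced death in the single-dose screen, raw or plate-pattern-corrected value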;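 note: 0% = DMSO wells with peroxide and 100% = DMSO wells without peroxide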
PfG6PD inh = PfG6PD (Plasmodium falciparum) enzyme inhibition; PfGluPho enzyme, NADPH resazurin-diaphorase fluorescence; inhibition, % at 20 µM; 350,000 compounds, 0.78% hits;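 active = inhibition reaching at least a set limit at 20 µM in the primary screen, cut at about 59% in these data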;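 note: 0% = DMSO wells with substrate and 100% = DMSO wells lacking glucose-6-phosphate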
PHOSPHO1 inh = blocks human PHOSPHO1 phosphatase activity; AID 1565; inhibition, % at 13.3 µM; 290,000 compounds, 1.1% hits; recombinant PHOSPHO1, absorbance phosphatase assay; in the data active = inhibition above about 60%
Target sequence (Q8TCT1 whole entry, looked up): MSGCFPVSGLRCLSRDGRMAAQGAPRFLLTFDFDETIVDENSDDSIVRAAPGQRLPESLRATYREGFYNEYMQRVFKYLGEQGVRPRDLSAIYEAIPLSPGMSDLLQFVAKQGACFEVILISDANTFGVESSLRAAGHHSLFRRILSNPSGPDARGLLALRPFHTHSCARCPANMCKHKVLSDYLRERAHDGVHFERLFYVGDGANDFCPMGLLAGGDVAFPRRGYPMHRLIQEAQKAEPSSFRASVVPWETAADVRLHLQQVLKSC
PfG6PD confirm = PfG6PD inhibition, single-dose confirmed. shares compounds with PfG6PD inh. inhibition, % at 20 µM. AID 504753. recombinant PfGluPho, NADPH-diaphorase-resazurin fluorescence. 2,400 compounds, 34% hits;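 active = inhibition of at least 50% at 20 µM in any single replicate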;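 note: 0% = DMSO with substrate and 100% = DMSO lacking glucose-6-phosphate substrate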
Diaph ctr 10uM = counter-screen for P. falciparum G6PD inhibitors: diaphorase inhibitors, oxidizers. shares compounds with PfG6PD inh. diaphorase-coupled resazurin reduction, fluorescence, NADPH 10 uM. inhibition, % at 20 µM. 820 compounds, 39% hits. AID 504862;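 active = average inhibition reaching 50% or more with the compound at 20 µM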;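 note: resorufin red fluorescence formed as diaphorase reduces resazurin using NADPH; 0% = DMSO with enzyme and 100% = DMSO without enzyme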
Diaph ctr 30uM = counter-screen for P. falciparum G6PD inhibitors: diaphorase inhibitors, oxidizers; 820 compounds, 29% hits; inhibition, % at 20 µM; shares compounds with PfG6PD inh; Diaphorase/resazurin coupled assay, resorufin fluorescence, 30 uM NADPH;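 active = inhibition averaging 50% or more, tested at 20 µM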;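 note: 0% = DMSO with enzyme and 100% = DMSO wells lacking diaphorase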
Starred values were filed as active, the others as inactive; x = no result shown.

SMILES	M18AAP inhibitor	ALR inh	H9c2 protect	PfG6PD inh	PHOSPHO1 inh	PfG6PD confirm	others
O=C(NCC1CCCO1)C1CC(=O)N(c2cccc(Cl)c2)C1 (stereo not given)	0	-6	2	13	23	x
COC(=O)c1ccc(NCc2c(O)ccc(O)c2Br)cc1Cl	x	x	28	104*	x	39
CC1(C)Cc2c(cnn2-c2cccc(F)c2)C(NC(=O)c2ccc[n+]([O-])c2)C1 (stereo not given)	-3	-18	-3	-4	27	x
COc1ccc(C)cc1NC(=O)CN(C)C1CCCCC1	-9	4	-2	-14	27	x
CN(C)c1nc(=NCc2cccs2)ss1	x	x	2	60*	x	49*	Diaph ctr 10uM=4;Diaph ctr 30uM=-4
O=C(C1CC(=O)N(c2ccc3c(c2)OCCO3)C1)N1CCN(Cc2ccccc2F)CC1 (stereo not given)	x	-4	7	2	x	x
O=C(Nc1cccc(S(=O)(=O)Nc2ccccc2F)c1)c1ccc2ccccc2n1	30*	1	-8	76*	6	49
Cc1no[n+]([O-])c1COc1cccc(/C=N/Nc2nncn2N)c1	28*	-55	4	100*	-10	55*	Diaph ctr 10uM=41;Diaph ctr 30uM=27
Cc1ccc(C(=O)OCC(=O)N(C)C2CCS(=O)(=O)C2)cc1S(=O)(=O)N1CCCCC1 (stereo not given)	x	-1	5	-13	x	x
CN(C)S(=O)(=O)N1CCC(n2nccc2NC(=O)CCCc2ccccc2)CC1	-6	-2	0	-3	14	x
Fc1cccc(Cc2c(C3CCCCC3)nc3ccc(Br)cn23)c1	x	x	-6	x	x	x
CCN(CC)S(=O)(=O)c1cccc(-c2nnc(SCCOc3ccccc3)o2)c1	-5	-15	-13	13	1	x
Cc1cc(=O)oc2c(CN3CCCC3)c(O)c(Cl)cc12	8	5	2	10	28	x
Cc1cc(C(=O)N2CCC2(C)C(=O)NS(=O)(=O)c2ccc(Cl)cc2)nn1C (stereo not given)	x	x	-9	x	x	x
CN(C(=O)c1cccc(NC(=O)Cc2ccc(NC(=O)C3CCN(C(=O)C4CCCCC4)CC3)cc2)c1)C1CCCC1	x	x	-4	16	x	x
Cc1nn(CCC(N)=S)c2nc(-c3cccs3)cc(C(F)(F)F)c12	8	0	-18	62*	-5	7
CCCCCCCCC(=O)N/N=C/c1cccc(Br)c1	1	0	-9	81*	34	11
CCn1ncc2c(OCc3ccc(C#N)cc3)cc(C)nc21	1	-16	1	68*	1	22
N#CCCn1cc(/C=N/O)c(-c2ccc(Cl)cc2)n1	-14	0	8	-1	52	x
COc1ccc(C(C(=O)NC2CCCC2)N(Cc2cccnc2)C(=O)c2snc(C(N)=O)c2N)cc1OC (stereo not given)	1	x	0	-5	45	x
CCOc1ccc(Cl)cc1/C=N/NC(=O)c1ccccc1	1	0	-1	40	9	x
COc1cc(NCc2ccccc2)c2ncn(Cc3ccccc3)c2c1	x	42	-11	66*	x	50*	Diaph ctr 10uM=-11;Diaph ctr 30uM=-10
COc1cc(OC)c(NC(=O)c2cc3ccccc3cc2O)cc1Cl	x	x	-21	85*	x	23
CCCC(=O)OCCNc1cc(Sc2nc3ccccc3[nH]2)c2nonc2c1[N+](=O)[O-]	-77	10	-18	65*	-12	39
CC(C)c1nc2sc3c(=O)n(N)cnc3c2c2c1COC(C)(C)C2	-1	x	2	60*	-1	15
SMILES	M18AAP inhibitor	ALR inh	H9c2 protect	PfG6PD inh	PHOSPHO1 inh	PfG6PD confirm	others
Cc1ccc2nc(SCc3nnc(-c4cccs4)o3)[nH]c2c1	-4	-7	0	84*	45	41
O=C(Nc1cccc(Cl)c1)Nc1sccc1-c1nc2ccccc2s1	0	17	-5	97*	-22	-4
COc1cccc(C(=O)/C=C2\Sc3ccccc3N2C)c1	24	11	-10	82*	32	41
C=CCn1c(=O)c2ccccc2n2c(SCC(C)=O)nnc12	-5	15	4	3	17	x
COc1cc(C(O)c2nc(-c3cc4ccccc4o3)cs2)ccc1F (stereo not given)	x	x	-10	x	x	x
CCCCC(=O)Nc1sc(C(=O)N(CC)CC)c(C)c1C(=O)OC	25	x	-7	70*	-18	30
COc1ccc2[nH]cc(CCNC(=O)c3ccc4ccccc4n3)c2c1	3	-6	-4	62*	29	40
COc1ccc(/C=C/C(=O)OCC(=O)N2CC(=O)Nc3ccccc32)cc1S(=O)(=O)N1CCOCC1	-5	-5	34	4	-37	x
COc1ccc(OC)c(/C=N\NC(=O)CSc2nnc(CCCc3ccc(OC)c(C)c3)o2)c1	3	-13	-27	96*	-3	22
COc1cc(C(=O)Nc2cccc(S(=O)(=O)N3CCCC3)c2)cc(OC)c1C	1	-1	-4	60*	33	-8
CC1(C(=O)O)CCN1C(=O)c1cccc(OC(F)(F)F)c1 (stereo not given)	x	x	8	x	x	x
COCCn1c(SCC(=O)N2CCCC2)nnc1-c1ccco1	2	-1	-2	4	36	x
COc1cccc(/C=N/NC(=S)Nc2cccc(S(=O)(=O)N(C)C)c2)c1	-3	5	8	67*	-1	1
CCOc1ccccc1C(=O)Nc1cccc2cccnc12	-14	40	-10	8	x	x
Cc1nc(NCC2CCCO2)c2nnn(Cc3c(F)cccc3Cl)c2n1 (stereo not given)	-8	2	-5	7	24	x
CCN(CC)CCC(c1ccc2c(c1)OCO2)c1c(O)cc(OC)cc1OC (stereo not given)	x	-3	14	-7	31	x
Fc1ccc(COc2ccccc2C(=S)N2CCCC2)cc1	19	-5	-8	70*	9	39
COc1ccccc1N1CCN(C/C(O)=C(\C#N)c2nc(-c3ccccc3)cs2)CC1	6	1	5	-29	7	x
CCOC(=O)c1c2c(n(-c3ccc(OC)cc3)c1C)C(=O)C(=O)c1ccccc1-2	x	x	-15	72*	x	36
Cc1cc(Nc2ccc(Cl)cc2)nc(NCc2ccccc2)n1	-11	34	-21	60*	14	-27
O=[N+]([O-])c1ccc2nc(-c3ccc(Cl)cc3)[nH]c2c1	-2	-10	-34	107*	4	46
O=c1cc(-c2ccc(OCc3ccccc3)cc2)oc2cc(OCc3ccccc3)cc(OCc3ccccc3)c12	x	x	-4	27	x	x
O=C(Nc1ccccc1C(=O)N1CCCCC1)c1ccc(Cl)cc1Cl	2	x	2	-23	37	x
